PubChem BioAssay (NCATS)
Several values for one entry are separate records, joined by “and”; a condition that tells them apart may be missing. Equal values may be shown once. Results filed as inconclusive are left out. Entries that show only a call come without a potency. Activity calls are given as the source filed them. Unless noted, calls come from the whole dose curve.

How the values were obtained:
[1] = biological target: Ubiquitin carboxyl-terminal hydrolase 1 (Homo sapiens) (UniProt O94782); assay: Inhibitors of USP1/UAF1: Pilot qHTS (AID 504865; active = well fitted curve in the direction sought with a large enough effect; an effect the other way counts as inactive or inconclusive; note: nearly all actives have a fitted effect of over 35% in size; note: potency is the fitted concentration of half-maximal effect)
Procedure, shortened: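 Enzyme-free wells gave the negative control, while test wells held 1nM USP1/UAF1 preincubated with compound for 15 min at room temperature. Ub-Rho at 150nM final started the reaction, and fluorescence at 480/540 nm was recorded kinetically.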

[2] = biological target: Estrogen receptor (Homo sapiens) (UniProt P03372); assay: qHTS assay for small molecule antagonists of estrogen receptor alpha signaling (AID 588513; active = well fitted curve in the direction sought with a large enough effect in the signal ratio, with a control signal flat, not every such curve was filed as active; the % refers to the signal ratio)
Sequence of Estrogen receptor (Homo sapiens) (P03372 whole entry, looked up): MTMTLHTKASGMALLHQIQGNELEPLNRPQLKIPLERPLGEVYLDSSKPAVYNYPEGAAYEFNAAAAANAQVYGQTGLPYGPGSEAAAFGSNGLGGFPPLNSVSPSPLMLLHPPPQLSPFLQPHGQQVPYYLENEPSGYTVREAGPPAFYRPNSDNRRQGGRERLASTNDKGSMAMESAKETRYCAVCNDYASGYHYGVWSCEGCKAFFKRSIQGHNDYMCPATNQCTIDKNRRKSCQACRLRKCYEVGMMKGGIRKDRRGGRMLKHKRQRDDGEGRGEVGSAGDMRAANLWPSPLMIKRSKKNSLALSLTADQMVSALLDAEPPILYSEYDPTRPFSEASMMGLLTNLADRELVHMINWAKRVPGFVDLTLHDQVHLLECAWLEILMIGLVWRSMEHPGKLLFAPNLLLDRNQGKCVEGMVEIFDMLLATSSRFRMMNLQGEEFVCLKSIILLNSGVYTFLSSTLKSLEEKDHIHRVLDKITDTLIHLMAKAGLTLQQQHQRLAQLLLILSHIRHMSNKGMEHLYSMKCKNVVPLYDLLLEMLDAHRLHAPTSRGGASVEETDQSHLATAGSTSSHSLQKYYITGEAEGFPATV
Procedure, shortened: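 Antagonist-mode qHTS in ER-alpha-UAS-bla HEK 293 cells: compound titration, 0.5nM estradiol for 18 h, CCF4 fluorescence, Hill-derived IC50.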

[3] = biological target: Estrogen receptor (Homo sapiens) (UniProt P03372); assay: qHTS assay for small molecule agonists of estrogen receptor alpha signaling (AID 588514); note: nearly all actives have a fitted effect of over 70% in size
Procedure, shortened: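 ER-alpha-UAS-bla GripTite HEK 293 cells in medium with 2% charcoal/dextran-treated FBS were treated with compound titrations at 37 C for 18 hrs; beta-lactamase reporter read by CCF4 fluorescence after 2 hrs at RT.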

[4] = biological target: Glucocorticoid receptor (Homo sapiens) (UniProt P04150); assay: qHTS assay for small molecule agonists of glucocorticoid receptor signaling (AID 588532; active = well fitted curve in the direction sought with a large enough effect in the signal ratio, with a control signal flat; the % refers to the signal ratio); conditions: HeLa MMTV-bla, beta-lactamase ratio, agonist, 18 h; stronger effect = higher value; percent of dexamethasone control, DMSO zero
Sequence of Glucocorticoid receptor (Homo sapiens) (P04150 whole entry, looked up): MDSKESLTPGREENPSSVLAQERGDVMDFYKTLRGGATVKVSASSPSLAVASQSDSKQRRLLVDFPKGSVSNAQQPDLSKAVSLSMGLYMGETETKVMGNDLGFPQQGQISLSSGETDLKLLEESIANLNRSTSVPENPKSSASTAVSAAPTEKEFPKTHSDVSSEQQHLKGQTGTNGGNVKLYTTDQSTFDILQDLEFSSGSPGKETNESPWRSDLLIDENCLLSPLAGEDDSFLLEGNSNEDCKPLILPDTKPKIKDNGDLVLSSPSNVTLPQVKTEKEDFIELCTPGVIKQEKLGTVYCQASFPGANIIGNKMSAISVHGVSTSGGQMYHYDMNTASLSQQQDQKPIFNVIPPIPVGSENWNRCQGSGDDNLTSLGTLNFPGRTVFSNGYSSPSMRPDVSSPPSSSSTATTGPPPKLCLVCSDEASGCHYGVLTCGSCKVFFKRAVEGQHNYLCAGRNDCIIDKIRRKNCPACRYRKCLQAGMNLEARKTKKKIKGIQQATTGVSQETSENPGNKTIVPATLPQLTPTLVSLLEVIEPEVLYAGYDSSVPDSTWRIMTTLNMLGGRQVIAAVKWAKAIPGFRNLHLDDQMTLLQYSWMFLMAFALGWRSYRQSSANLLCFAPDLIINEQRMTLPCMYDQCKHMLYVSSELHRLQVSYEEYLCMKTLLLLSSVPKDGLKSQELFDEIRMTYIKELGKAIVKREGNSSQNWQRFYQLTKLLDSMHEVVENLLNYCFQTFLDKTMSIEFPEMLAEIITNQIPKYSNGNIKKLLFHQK
Procedure, shortened: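 Stimulation of a glucocorticoid response element-driven beta-lactamase gene was measured in HeLa cells. Responses were scaled between DMSO basal and 0.1 uM dexamethasone, then fitted for half-maximal stimulation.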

[5] = biological target: Glucocorticoid receptor (Homo sapiens) (UniProt P04150); assay: qHTS assay for small molecule antagonists of glucocorticoid receptor signaling (AID 588533; active = well fitted inhibition curve with a large enough effect in the signal ratio, with a control signal flat, not every such curve was filed as active; the % refers to the signal ratio;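 note: cells stimulated with 2 nM dexamethasone as agonist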)
Procedure, shortened: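 Antagonist-mode qHTS: compound titrations added to GRE-bla HeLa cells, then dexamethasone 2 nM final; 18 h, 37 C. CCF4 FRET fluorescence normalized to dexamethasone and DMSO; IC50 from Hill fit.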

[6] = biological target: Peroxisome proliferator-activated receptor gamma (Homo sapiens) (UniProt P37231); assay: qHTS assay for small molecule agonists of peroxisome proliferator-activated receptor gamma signaling (AID 588536; active = well fitted curve in the direction sought with a large enough effect in the signal ratio, with a control signal flat, not every such curve was filed as active; the % refers to the signal ratio)
Sequence of Peroxisome proliferator-activated receptor gamma (Homo sapiens) (P37231 whole entry, looked up): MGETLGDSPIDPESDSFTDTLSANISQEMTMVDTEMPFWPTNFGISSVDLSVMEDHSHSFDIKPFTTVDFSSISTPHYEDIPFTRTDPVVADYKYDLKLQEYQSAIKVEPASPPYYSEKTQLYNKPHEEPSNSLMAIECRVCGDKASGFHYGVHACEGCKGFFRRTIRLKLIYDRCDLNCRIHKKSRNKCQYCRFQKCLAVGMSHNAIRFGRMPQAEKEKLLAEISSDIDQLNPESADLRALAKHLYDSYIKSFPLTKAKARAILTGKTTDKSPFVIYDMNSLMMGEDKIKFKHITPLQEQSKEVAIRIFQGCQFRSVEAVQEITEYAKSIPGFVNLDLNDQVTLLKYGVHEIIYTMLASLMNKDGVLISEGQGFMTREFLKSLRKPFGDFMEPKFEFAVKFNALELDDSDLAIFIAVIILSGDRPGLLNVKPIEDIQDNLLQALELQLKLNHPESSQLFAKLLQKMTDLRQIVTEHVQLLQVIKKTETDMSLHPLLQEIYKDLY
Procedure, shortened: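 Test agents, titrated, stimulated HEK293 UAS-bla cells overnight (16 h, 37 C). Substrate CCF4 was then added for two hours at room temperature before fluorescence reading.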

[7] = biological target: Vitamin D3 receptor (Homo sapiens) (UniProt P11473); assay: qHTS assay for small molecule antagonists of vitamin D receptor signaling (AID 588541);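 note: receptor activated by calcitriol during compound treatment; series mostly up to about 77 µM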
Sequence of Vitamin D3 receptor (Homo sapiens) (P11473 whole entry, looked up): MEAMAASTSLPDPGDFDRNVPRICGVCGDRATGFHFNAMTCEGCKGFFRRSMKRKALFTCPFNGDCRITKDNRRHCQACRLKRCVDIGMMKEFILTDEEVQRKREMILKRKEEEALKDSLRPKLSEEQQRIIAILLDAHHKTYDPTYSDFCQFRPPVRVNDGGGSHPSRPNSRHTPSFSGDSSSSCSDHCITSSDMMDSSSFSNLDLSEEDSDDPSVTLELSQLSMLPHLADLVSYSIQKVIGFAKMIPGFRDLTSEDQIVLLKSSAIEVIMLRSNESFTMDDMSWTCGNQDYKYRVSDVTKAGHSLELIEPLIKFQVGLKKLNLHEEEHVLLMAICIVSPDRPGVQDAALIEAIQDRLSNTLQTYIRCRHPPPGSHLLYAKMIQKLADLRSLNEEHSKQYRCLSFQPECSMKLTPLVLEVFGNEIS
Procedure, shortened: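 VDR-UAS-bla HEK293T cells (2000/well, 2% charcoal-stripped FBS) were treated with titrated compounds plus 1-alpha,25-dihydroxyvitamin D3 (50 nM or 3 nM final) for 16 h at 37 C. CCF4 beta-lactamase fluorescence was read; Hill fits gave IC50.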

[8] = biological target: Vitamin D3 receptor (Homo sapiens) (UniProt P11473); assay: qHTS assay for small molecule agonists of vitamin D receptor signaling (AID 588543)
Procedure, shortened: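 Measured: β-lactamase reporter activity (CCF4, 405 nm excitation, 460/530 nm emission) in HEK293T VDR-UAS-bla cells after 16 h compound exposure at 37 °C. Normalization against 50 nM 1α,25-dihydroxyvitamin D3 and DMSO; Hill-fit EC50.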

[9] = biological target: Peroxisome proliferator-activated receptor gamma (Homo sapiens) (UniProt P37231); assay: qHTS assay for small molecule antagonists of peroxisome proliferator-activated receptor gamma signaling (AID 588537; active = well fitted inhibition curve with a large enough effect in the signal ratio, with a control signal flat, not every such curve was filed as active; the % refers to the signal ratio;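 note: reporter cells co-stimulated with 50 nM rosiglitazone agonist during compound treatment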)
Procedure, shortened: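 PPAR-gamma-UAS-bla HEK293 cells (3000/well, 1% charcoal/dextran-stripped FBS) were preincubated 6-6.5 h at 37 C, given titrated compounds, then stimulated with 50 nM rosiglitazone for 16 h. Beta-lactamase activity was read with CCF4 dye; IC50 came from Hill fits.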

[10] = biological target: Bile acid receptor (Homo sapiens) (UniProt Q96RI1); assay: qHTS assay for small molecule antagonists of farnesoid X receptor signaling (AID 588526)
Sequence of Bile acid receptor (Homo sapiens) (Q96RI1 whole entry, looked up): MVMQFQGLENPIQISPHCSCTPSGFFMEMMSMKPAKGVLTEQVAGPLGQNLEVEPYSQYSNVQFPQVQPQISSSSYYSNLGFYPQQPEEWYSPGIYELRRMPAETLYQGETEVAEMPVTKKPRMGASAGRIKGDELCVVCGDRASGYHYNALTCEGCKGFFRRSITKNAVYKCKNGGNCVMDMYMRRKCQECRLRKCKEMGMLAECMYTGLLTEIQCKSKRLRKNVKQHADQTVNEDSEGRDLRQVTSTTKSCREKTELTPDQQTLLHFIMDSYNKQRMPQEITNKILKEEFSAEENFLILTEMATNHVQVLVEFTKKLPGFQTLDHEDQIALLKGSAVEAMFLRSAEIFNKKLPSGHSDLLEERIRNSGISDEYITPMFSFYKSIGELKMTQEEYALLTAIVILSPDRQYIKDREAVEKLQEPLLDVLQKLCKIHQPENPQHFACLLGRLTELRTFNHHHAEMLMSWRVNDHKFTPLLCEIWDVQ
Procedure, shortened: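 Concentration-response titrations were fitted to the Hill equation for half-maximal inhibition and maximal response, with data normalised to 50 uM chenodeoxycholic acid and DMSO control wells. Cells: FXR-UAS-bla HEK293T, dialyzed FBS.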

[11] = qHTS assay for small molecule antagonists of peroxisome proliferator-activated receptor delta signaling (AID 588535; active = well fitted inhibition curve with a large enough effect in the signal ratio, with a control signal flat, not every such curve was filed as active; the % refers to the signal ratio;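 for max response: cells co-treated with a PPAR-delta agonist as stimulator during compound exposure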); conditions: HEK293T PPARd-UAS-bla, beta-lactamase FRET ratio, 18 h; 460 nm channel
Procedure, shortened: (§1)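 GeneBLAzer PPAR-delta-UAS-bla HEK293T cells in medium with 2% charcoal/dextran FBS were preincubated 5 hrs at 37 C, then given compounds, incubated 18 hrs at 37 C, and read by CCF4 beta-lactamase fluorescence; IC50 from Hill fits.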

[12] = biological target: Peroxisome proliferator-activated receptor delta (Homo sapiens) (UniProt Q03181); assay: as above
Sequence of Peroxisome proliferator-activated receptor delta (Homo sapiens) (Q03181 whole entry, looked up): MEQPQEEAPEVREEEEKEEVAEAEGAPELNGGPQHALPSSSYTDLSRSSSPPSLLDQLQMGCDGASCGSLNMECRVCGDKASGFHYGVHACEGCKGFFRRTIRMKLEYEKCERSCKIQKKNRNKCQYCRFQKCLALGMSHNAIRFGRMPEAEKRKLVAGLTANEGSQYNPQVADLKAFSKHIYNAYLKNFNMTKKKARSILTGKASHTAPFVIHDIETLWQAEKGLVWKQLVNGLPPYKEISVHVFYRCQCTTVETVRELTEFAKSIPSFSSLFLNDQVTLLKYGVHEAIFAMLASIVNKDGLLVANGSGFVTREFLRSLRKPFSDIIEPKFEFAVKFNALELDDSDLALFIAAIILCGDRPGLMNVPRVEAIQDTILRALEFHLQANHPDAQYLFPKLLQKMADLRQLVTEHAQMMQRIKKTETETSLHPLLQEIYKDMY
Procedure, shortened: as §1

[13] = qHTS for Inhibitors of ATXN expression: Validation of Cytotoxic Assay (AID 588349; active = well fitted curve in the direction sought with a large enough effect; an effect the other way counts as inactive or inconclusive)
Procedure, shortened: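 HEK293 cells were dosed with titrated compounds for 72 hr at 37 degrees C. Viability was read by CellTiter Glo luminescence, with intracellular ATP as the marker of cell survival.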

[14] = biological target: DNA dC->dU-editing enzyme APOBEC-3G (Homo sapiens) (UniProt Q9HC16); assay: qHTS for inhibitors of Vif-A3G interactions: Validation (AID 588379; active = well fitted curve in the direction sought with a large enough effect; an effect the other way counts as inactive or inconclusive)
Sequence of DNA dC->dU-editing enzyme APOBEC-3G (Homo sapiens) (Q9HC16 whole entry, looked up): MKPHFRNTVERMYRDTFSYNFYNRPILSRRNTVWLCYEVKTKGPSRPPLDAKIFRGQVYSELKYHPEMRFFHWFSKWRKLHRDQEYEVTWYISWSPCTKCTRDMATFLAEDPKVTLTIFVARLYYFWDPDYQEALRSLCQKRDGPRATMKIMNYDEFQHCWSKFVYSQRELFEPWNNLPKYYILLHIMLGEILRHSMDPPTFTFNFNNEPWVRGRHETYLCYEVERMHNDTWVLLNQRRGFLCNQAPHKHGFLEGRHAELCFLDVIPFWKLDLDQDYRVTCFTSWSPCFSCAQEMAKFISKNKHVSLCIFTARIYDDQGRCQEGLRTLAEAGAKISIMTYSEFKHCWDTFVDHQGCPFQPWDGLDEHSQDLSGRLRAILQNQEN
Procedure, shortened: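 HeLa cells stably expressing Vif and A3G-eYFP, 700 cells/well, incubated overnight at 37 deg C, then exposed to compound overnight at 37 deg C. Inhibition of Vif-mediated degradation read as increased yellow fluorescence (Ex 488/Em 500-530) by laser-scanning cytometry.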

[15] = biological target: Androgen receptor (Homo sapiens) (UniProt P10275); assay: qHTS assay for small molecule agonists of androgen receptor signaling (AID 588515; active = well fitted curve in the direction sought with a large enough effect in the signal ratio, with a control signal flat; the % refers to the signal ratio); conditions: AR-UAS-bla HEK293, beta-lactamase ratio, agonist 16 h; stronger effect = higher value
Sequence of Androgen receptor (Homo sapiens) (P10275 whole entry, looked up): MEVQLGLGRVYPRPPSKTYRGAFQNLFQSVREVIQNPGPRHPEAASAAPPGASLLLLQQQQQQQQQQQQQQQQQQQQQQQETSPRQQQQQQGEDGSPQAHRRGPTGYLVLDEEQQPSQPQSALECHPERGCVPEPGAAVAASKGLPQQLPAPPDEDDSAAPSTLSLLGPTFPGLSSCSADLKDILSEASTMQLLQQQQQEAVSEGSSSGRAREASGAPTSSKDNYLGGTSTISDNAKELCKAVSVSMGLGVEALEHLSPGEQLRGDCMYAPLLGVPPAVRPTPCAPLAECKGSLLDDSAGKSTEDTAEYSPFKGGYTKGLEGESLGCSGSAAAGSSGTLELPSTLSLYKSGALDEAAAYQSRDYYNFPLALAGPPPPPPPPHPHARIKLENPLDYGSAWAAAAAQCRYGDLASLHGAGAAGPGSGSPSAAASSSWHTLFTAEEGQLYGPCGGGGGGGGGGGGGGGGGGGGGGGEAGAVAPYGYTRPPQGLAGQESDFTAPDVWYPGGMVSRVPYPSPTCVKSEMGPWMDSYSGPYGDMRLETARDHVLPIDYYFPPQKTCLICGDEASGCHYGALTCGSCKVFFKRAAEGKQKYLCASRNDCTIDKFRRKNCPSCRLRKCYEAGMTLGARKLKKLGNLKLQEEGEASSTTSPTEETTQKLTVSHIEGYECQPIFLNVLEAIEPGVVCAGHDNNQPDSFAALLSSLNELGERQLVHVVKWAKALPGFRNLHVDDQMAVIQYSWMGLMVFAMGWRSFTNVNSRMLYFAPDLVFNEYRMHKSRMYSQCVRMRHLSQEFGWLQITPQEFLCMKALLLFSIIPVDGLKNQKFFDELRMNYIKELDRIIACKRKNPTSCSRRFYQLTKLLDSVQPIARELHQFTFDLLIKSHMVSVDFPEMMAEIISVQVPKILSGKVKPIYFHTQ
Procedure, shortened: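 EC50 and efficacy came from Hill fits of titrations (up to 92 uM) normalized to 30 nM R1881 as 100% and DMSO as 0%. Compound exposure was 16 h at 37 C on AR-UAS-bla HEK293 cells, with a 405/460/530 nm CCF4 fluorescence read.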

[16] = biological target: Androgen receptor (Homo sapiens) (UniProt P10275); assay: qHTS assay for small molecule antagonists of androgen receptor signaling (AID 588516; active = well fitted curve in the direction sought with a large enough effect in the signal ratio, with a control signal flat, not every such curve was filed as active; the % refers to the signal ratio)
Procedure, shortened: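 Compounds tested in titration against 10 nM R1881 in AR-responsive bla reporter HEK 293 cells; CCF4 fluorescence (460/530 nm) after 16 h exposure gave IC50 and efficacy.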

SMILES: Nc1ccc(S(=O)(=O)Nc2nccs2)cc1
- Potency [1]: inactive
- outcome [2]: inactive
- outcome [3]: inactive
- activation [4]: -6.26% (inactive)
- outcome [5]: inactive
- outcome [6]: inactive
- outcome [7]: inactive
- outcome [8]: inactive

SMILES: O=C(O)c1ccccc1O
- Potency [1]: inactive

SMILES: O=S(=O)(O)NC1CCCCC1
- Potency [1]: inactive
- outcome [9]: inactive
- outcome [7]: inactive
- outcome [8]: inactive

SMILES: O=C1c2c(O)cccc2Cc2cccc(O)c21
- outcome [10]: inactive
- activation [4]: -1.63% (inactive)
- outcome [5]: inactive
- max response [11]: -22%
- outcome [12]: inactive
- outcome [6]: inactive

SMILES: CC(C)(C)C(=O)C(Oc1ccc(Cl)cc1)n1ccnc1 (stereo not given)
- Potency [1]: inactive

SMILES: NC(=O)c1ncn([C@@H]2O[C@H](CO)[C@@H](O)[C@H]2O)n1
- Potency [1]: inactive
- Potency [13]: inactive
- activation [4]: 1.78% (inactive)
- outcome [5]: inactive
- outcome [7]: inactive
- outcome [8]: inactive

SMILES: c1ccc2c(CC3=NCCN3)cccc2c1
- Potency [1]: inactive

SMILES: O=C1NS(=O)(=O)c2ccccc21
- Potency [1]: inactive
- max response [11]: 2.93%
- outcome [12]: inactive
- outcome [6]: inactive

SMILES: CCCCN(CCCC)CC(O)c1cc(Cl)cc2c1-c1ccc(Cl)cc1/C2=C/c1ccc(Cl)cc1 (stereo not given)
- Potency [1]: inactive

SMILES: CCCc1c(OCCCCc2nn[nH]n2)ccc(C(C)=O)c1O
- outcome [10]: inactive
- activation [4]: -8.74% (inactive)
- outcome [5]: inactive

SMILES: [Cl][In]([Cl])[Cl]
- outcome [2]: inactive
- outcome [3]: inactive
- max response [11]: 29.3%
- outcome [12]: inactive
- outcome [7]: inactive
- outcome [8]: inactive

SMILES: O=C1O[C@H]([C@@H](O)CO)C(O)=C1O
- Potency [1]: inactive
- activation [4]: 1.61% (inactive) and 16.4% (inactive)
- outcome [5]: inactive
- max response [11]: -14.8%
- outcome [12]: inactive
- outcome [6]: inactive
- outcome [9]: inactive

SMILES: Oc1cccc(O)c1
- Potency [1]: inactive
- outcome [2]: inactive
- activation [4]: 1.81% (inactive)
- outcome [5]: inactive
- max response [11]: 15.8%
- outcome [12]: inactive
- outcome [6]: inactive
- outcome [9]: inactive
- outcome [7]: inactive
- outcome [8]: inactive

SMILES: Cc1c(O)cccc1C(=O)N[C@@H](CSc1ccccc1)[C@H](O)CN1C[C@H]2CCCC[C@H]2C[C@H]1C(=O)NC(C)(C)C
- Potency [1]: inactive
- outcome [8]: inactive

SMILES: OC[C@H]1O[C@@H](O[C@@H]2[C@@H](CO)O[C@](O)(CO)[C@H]2O)[C@H](O)[C@@H](O)[C@H]1O
- Potency [1]: inactive
- outcome [14]: inactive

SMILES: Cc1cccc(Nc2cc(Cl)nc(SCC(=O)O)n2)c1C
- Potency [1]: inactive
- outcome [14]: inactive
- outcome [2]: inactive
- outcome [3]: inactive
- activation [15]: 4.07% (inactive)
- activation [4]: -9.26% (inactive)
- outcome [6]: inactive
- outcome [9]: inactive
- outcome [7]: inactive

SMILES: CC1(C)[C@@H]2CC[C@@]1(C)C(=O)C2
- Potency [1]: inactive
- outcome [14]: inactive
- outcome [2]: inactive
- outcome [3]: inactive
- activation [4]: 6.36% (inactive)
- outcome [5]: inactive
- max response [11]: 5.89%
- outcome [12]: inactive
- outcome [7]: inactive
- outcome [8]: inactive

SMILES: c1ccc(CN(CC2=NCCN2)c2ccccc2)cc1
- Potency [1]: inactive
- outcome [14]: inactive

SMILES: NCCNCCNCCNCCN
- Potency [1]: inactive
- activation [15]: 15.1% (inactive) and -3.31% (inactive)
- outcome [16]: inactive
- activation [4]: -3.86% (inactive) and -5.35% (inactive)
- outcome [5]: inactive
- outcome [9]: inactive
- outcome [7]: inactive
- outcome [8]: inactive

SMILES: CCCCCCCCCCCCOS(=O)(=O)O
- Potency [1]: 79.4 µM (active)
- outcome [5]: inactive
- outcome [6]: inactive
- outcome [9]: inactive
- outcome [7]: inactive
- outcome [8]: inactive

SMILES: CC(O)COc1ccccc1 (stereo not given)
- Potency [1]: inactive
- activation [15]: 4.06% (inactive)
- outcome [16]: inactive
- outcome [10]: inactive
- activation [4]: -13.7% (inactive)
- outcome [5]: inactive
- max response [11]: 6.24%
- outcome [12]: inactive
- outcome [6]: inactive
- outcome [9]: inactive
- outcome [7]: inactive
- outcome [8]: inactive

SMILES: Cc1cc2nc3c(=O)[nH]c(=O)nc-3n(C[C@H](O)[C@H](O)[C@H](O)CO)c2cc1C
- activation [4]: -14% (inactive)

SMILES: CCCCOC(=O)c1ccc(O)cc1
- Potency [1]: inactive
- outcome [10]: inactive
- activation [4]: -4.25% (inactive) and 1.71% (inactive)
- outcome [5]: inactive
- max response [11]: -14.2%
- outcome [12]: inactive
- outcome [7]: inactive
- outcome [8]: inactive

SMILES: CCCCC(CC)COC(=O)c1ccccc1O (stereo not given)
- Potency [1]: inactive
- outcome [2]: inactive
- outcome [3]: inactive
- activation [4]: -10.3% (inactive)
- outcome [5]: inactive
- max response [11]: -34.6%
- outcome [12]: inactive
- outcome [6]: inactive
- outcome [9]: inactive
- outcome [7]: inactive
- outcome [8]: inactive

SMILES: CC12CCC(CC1)C(C)(C)O2
- Potency [1]: inactive
- outcome [2]: inactive
- outcome [3]: inactive
- outcome [10]: inactive
- activation [4]: -0.499% (inactive)
- outcome [5]: inactive
- max response [11]: -10.6%
- outcome [12]: inactive
- outcome [6]: inactive
- outcome [9]: inactive
- outcome [7]: inactive
- outcome [8]: inactive

SMILES: CC1(C)OC(=O)NC1=O
- Potency [1]: inactive

SMILES: CCOC(=O)c1ccc(O)cc1
- Potency [1]: inactive
- outcome [2]: inactive
- outcome [10]: inactive
- outcome [5]: inactive
- max response [11]: -12.7%
- outcome [12]: inactive
- outcome [8]: inactive

SMILES: CN(C)CCN(Cc1ccccc1)c1ccccn1
- Potency [1]: inactive
